In article PMC5540273 (PLoS ONE, 2017):

These molecules were tested on MYO3B. Settings: concentration: 1 μM, replicates: in singlicate; n = 1.
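Note: KINOMEscan kinase panel screen.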

| SMILES | %Inh |
| --- | --- |
| Cn1ccc2ncnc(Oc3ccc(NC(=O)Nc4ccncc4)c(Cl)c3)c21 | 13% |
| COc1cc2c(cc1OC[C@@H](O)CO)ncc1c3ccc(C#N)cc3[nH]c21 | 0% |
| Cc1cn2c(=O)cc(N3CCOCC3)nc2n1Cc1cccc(Cl)c1Cl [GSK2334006] | 0% |
| Cn1cc(-c2ccc3c(c2)CCN3C(=O)Cc2ccccc2Cl)c2c(N)ncnc21 [GSK2608885] | 33% |
| NS(=O)(=O)c1cccc(-c2ccc3nccc(-c4cccc(S(N)(=O)=O)c4)c3c2)c1 [GW867253] | 0% |
| Cl.Oc1cccc(Nc2ccnc3cc(-c4ccncc4)ccc23)c1 [GW494601] | 0% |
| [2H]C([2H])(c1cccc(C(F)(F)F)c1C)n1ccn2c(=O)nc(N3CCOCC3)cc12 [GSK2336394] | 0% |
| Cl.Nc1ncnc2occ(-c3ccc(NC(=O)Nc4cc(C(F)(F)F)ccc4F)cc3)c12 [SB-707548] | 57% |
| O=C1NC(=O)C(N2CCc3ccccc32)=C1c1cccc(Cl)c1 [SB-408010] | 21% |
| C[C@@H](Oc1cc(-n2cnc3ccc(NC(=O)NC(C)(C)C)cc32)sc1C(N)=O)c1ccccc1Cl [GSK346294] | 0% |
| O=c1cc(N2CCOCC2)nc2n(Cc3cccc(Cl)c3Cl)c(C3CC3)nn12 [GSK2358994] | 0% |
| CSc1ccc(-c2cc3ncnc(SCC(=O)O)c3s2)cc1 | 1% |
| c1ccc(-c2n[nH]cc2-c2ccnc3ccccc23)nc1 [GW271431] | 0% |
| O=C(NCCNc1ccnc(Nc2ccc(F)cc2)n1)c1cc2ccccc2s1 [GSK1379874] | 0% |
| Fc1ccc(-c2ncn(CCCN3CCOCC3)c2-c2cccnc2)cc1 [SB-211743] | 17% |
| Cc1ccc(NC(=O)c2ccnc(N3CCN(C)CC3)c2)cc1-c1ccc(C(=O)NCC2CC2)cc1 [GW775604] | 22% |
| CN1c2ccc(CNc3ccc(F)cc3)cc2-c2c(cnn2C)S1(=O)=O | 0% |
| CNc1ncnc2[nH]ncc12 [SKF-18355] | 34% |
| COCCNC(=O)c1ccc(-c2cc(C(=O)NC3CC3)cc(F)c2C)cc1 [GW868318] | 24% |
| CCc1ccnc(/C=C/c2n[nH]c3cc(Sc4ccccc4C(=O)NC)ccc23)c1 | 0% |
| CC(C)Oc1ccc2c(-c3ccnc(Nc4ccc(N5CCN(C)CC5)cc4)n3)cnn2n1 [GW696155] | 0% |
| c1ccc(-c2cc(-c3c[nH]nc3-c3ccccn3)ccn2)cc1 [GW576604] | 0% |
| Fc1ccc(-c2ncn(CCCN3CCOCC3)c2-c2ccccn2)cc1 [SB-211742] | 10% |

Each molecule was assayed on T1, NDR1. Settings: concentration: 1 μM, replicates: in singlicate; n = 1.
T1 construct: gene STK38

| SMILES | %Inh |
| --- | --- |
| Cc1cccc(-c2nc(-c3ccc(S(C)(=O)=O)cc3)sc2-c2ccncc2)c1 | 0% |
| Nc1nc(-c2ccc3c(N)n[nH]c3c2)cc(N2CCCC2)n1 [GSK2227430] | 14% |
| NCC(NC(=O)c1cc(-c2cn[nH]c2)c(-c2ccnc3[nH]ccc23)s1)c1ccccc1.O=C(O)C(F)(F)F.O=C(O)C(F)(F)F (stereo not shown) [GSK1325775] | 65% |
| Cc1c(Cn2c(C)nn3c(=O)cc(N4CCOC(C)C4)nc23)cccc1C(F)(F)F (stereo not shown) [GSK2344444] | 0% |
| O=C(Nc1cccc(-c2nn3ncccc3c2-c2ccnc(Nc3cccc(C(F)(F)F)c3)n2)c1)c1c(F)cccc1F [GSK299495] | 0% |
| N#Cc1c(N2CCOCC2)sc(-c2ccn[nH]2)c1-c1ccc(Cl)cc1 | 7% |
| CCc1nc(-c2cccc(C)c2)c(-c2ccnc(NCc3ccccc3)c2)s1 | 0% |
| Nc1nccc(-c2c(-c3ccc(F)cc3)ncn2C2CCN(CC(F)(F)F)CC2)n1 [SB-236560] | 38% |
| CC(=O)Nc1ccc(COc2ccc(Nc3ccnc4cc(-c5ccccn5)ccc34)cc2)cc1.Cl [GW440148] | 20% |
| O=C(NCCCN1CCOCC1)c1cccc(Nc2nccc(Nc3ccc(Oc4ccccc4)cc3)n2)c1 [GW663929] | 40% |
| COc1cc2c(cc1OCCN1CCN(C)CC1)ncc1c3ccc(C#N)cc3[nH]c21 | 52% |
| COc1ccc(Nc2ncc(C#N)c(Nc3ccccc3C(N)=O)n2)cc1N1CCN(C)CC1.Cl [GSK1558669] | 98.8% |
| Cn1ccc2ncnc(Oc3ccc(NC(=O)Nc4ccncc4)c(Cl)c3)c21 | 0% |
| COc1cc2c(cc1OC[C@@H](O)CO)ncc1c3ccc(C#N)cc3[nH]c21 | 62% |
| Cc1cn2c(=O)cc(N3CCOCC3)nc2n1Cc1cccc(Cl)c1Cl [GSK2334006] | 10% |
| Cn1cc(-c2ccc3c(c2)CCN3C(=O)Cc2ccccc2Cl)c2c(N)ncnc21 [GSK2608885] | 21% |
| NS(=O)(=O)c1cccc(-c2ccc3nccc(-c4cccc(S(N)(=O)=O)c4)c3c2)c1 [GW867253] | 41% |
| Cl.Oc1cccc(Nc2ccnc3cc(-c4ccncc4)ccc23)c1 [GW494601] | 24% |

| SMILES | %Inh |
| --- | --- |
| [2H]C([2H])(c1cccc(C(F)(F)F)c1C)n1ccn2c(=O)nc(N3CCOCC3)cc12 [GSK2336394] | 0% |
| Cl.Nc1ncnc2occ(-c3ccc(NC(=O)Nc4cc(C(F)(F)F)ccc4F)cc3)c12 [SB-707548] | 29% |
| O=C1NC(=O)C(N2CCc3ccccc32)=C1c1cccc(Cl)c1 [SB-408010] | 6% |
| C[C@@H](Oc1cc(-n2cnc3ccc(NC(=O)NC(C)(C)C)cc32)sc1C(N)=O)c1ccccc1Cl [GSK346294] | 17% |
| O=c1cc(N2CCOCC2)nc2n(Cc3cccc(Cl)c3Cl)c(C3CC3)nn12 [GSK2358994] | 0% |
| CSc1ccc(-c2cc3ncnc(SCC(=O)O)c3s2)cc1 | 1% |
| c1ccc(-c2n[nH]cc2-c2ccnc3ccccc23)nc1 [GW271431] | 17% |
| O=C(NCCNc1ccnc(Nc2ccc(F)cc2)n1)c1cc2ccccc2s1 [GSK1379874] | 0% |
| Fc1ccc(-c2ncn(CCCN3CCOCC3)c2-c2cccnc2)cc1 [SB-211743] | 33% |
| Cc1ccc(NC(=O)c2ccnc(N3CCN(C)CC3)c2)cc1-c1ccc(C(=O)NCC2CC2)cc1 [GW775604] | 27% |
| CN1c2ccc(CNc3ccc(F)cc3)cc2-c2c(cnn2C)S1(=O)=O | 16% |
| CNc1ncnc2[nH]ncc12 [SKF-18355] | 46% |
| COCCNC(=O)c1ccc(-c2cc(C(=O)NC3CC3)cc(F)c2C)cc1 [GW868318] | 33% |
| CCc1ccnc(/C=C/c2n[nH]c3cc(Sc4ccccc4C(=O)NC)ccc23)c1 | 7% |
| CC(C)Oc1ccc2c(-c3ccnc(Nc4ccc(N5CCN(C)CC5)cc4)n3)cnn2n1 [GW696155] | 86% |
| c1ccc(-c2cc(-c3c[nH]nc3-c3ccccn3)ccn2)cc1 [GW576604] | 17% |
| Fc1ccc(-c2ncn(CCCN3CCOCC3)c2-c2ccccn2)cc1 [SB-211742] | 13% |
